# An excerpt weighted towards active compounds, which were near 15% of everything screened.
# Gal4-VP16 FLuc: VP16 counterscreen qHTS for inhibitors of ROR gamma transcriptional activity; Drosophila S2 Gal4-VP16 UAS-luciferase, luminescence, 20 h; Potency, µM (top dose mostly 53.6 µM), for the others: at the highest dose activity, negative = inhibition, most hits filed as inhibitors; hit rate 3.5% among 310,000; AID 2546, 2010;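 note: Gal4-VP16 expression switched on by copper sulfate through the metallothionein promoter; nearly all actives have a fitted effect of over 50% in size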
# 12-LOX inh: Primary qHTS assay for inhibitors of human arachidonate 12S-lipoxygenase (ALOX12): Round 2. Polyunsaturated fatty acid lipoxygenase ALOX12 (Homo sapiens), P18054. purified 12hLO, xylenol orange hydroperoxide absorbance. Potency, µM (titrated, usually from 108 µM), for inactives: at the top dose activity change, negative = inhibition, most hits filed as inhibitors. hit rate 1.1% among 580,000. AID 1671190, 2021
# Target sequence (P18054 whole entry, looked up): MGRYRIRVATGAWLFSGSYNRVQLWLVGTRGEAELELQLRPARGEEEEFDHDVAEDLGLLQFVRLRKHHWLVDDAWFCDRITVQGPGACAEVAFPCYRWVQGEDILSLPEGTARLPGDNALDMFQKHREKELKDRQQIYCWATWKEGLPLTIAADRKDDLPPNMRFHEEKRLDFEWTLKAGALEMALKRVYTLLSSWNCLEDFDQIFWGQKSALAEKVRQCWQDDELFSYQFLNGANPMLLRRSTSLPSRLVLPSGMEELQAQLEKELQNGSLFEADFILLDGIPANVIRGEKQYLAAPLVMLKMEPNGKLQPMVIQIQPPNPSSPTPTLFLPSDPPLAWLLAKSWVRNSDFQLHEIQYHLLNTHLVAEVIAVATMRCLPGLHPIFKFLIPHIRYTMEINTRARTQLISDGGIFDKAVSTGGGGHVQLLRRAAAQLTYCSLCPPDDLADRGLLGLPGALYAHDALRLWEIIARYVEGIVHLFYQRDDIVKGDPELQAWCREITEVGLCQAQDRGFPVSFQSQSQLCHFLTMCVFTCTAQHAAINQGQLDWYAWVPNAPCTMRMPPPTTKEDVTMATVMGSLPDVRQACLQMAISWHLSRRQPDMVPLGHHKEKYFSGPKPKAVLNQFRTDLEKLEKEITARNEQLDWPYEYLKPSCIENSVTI
#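 Purified human 12hLO (150 nM final) in 25 mM Hepes, 0.01% Triton X-100, pH 7.0 was preincubated 15 min at room temperature with compound. Then 40 uM arachidonic acid was added, 30 min. Hydroperoxide was read by Fe-XO absorbance ratio 573/405 nm.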
# TDP1 cell noCPT: qHTS for Inhibitors of human tyrosyl-DNA phosphodiesterase 1 (TDP1): qHTS in cells in absence of CPT. DT40 Tdp1-/- hTDP1 cells, no CPT, ATP luminescence, 48 h. Potency, µM (doses to about 46.2 µM), for the others: top-dose activity change, negative = growth inhibition, actives largely listed as inhibitors. hit rate 15% among 420,000. AID 686978, 2013; note: nearly all actives have a fitted effect of over 55% in size
#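 Readout: luminescence from CellTiter-Glo after 30 min in the dark at RT. Cells: DT40 Tdp1-/- with stable hTDP1, 400/well. Exposure: compounds alone, ≥48 hr, 37 °C.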
# ELG1 repair inh: qHTS screen for small molecules that inhibit ELG1-dependent DNA repair in human embryonic kidney (HEK293T) cells expressing luciferase-tagged ELG1. HEK293T ELG1-luciferase reporter, luminescence, 16 h; DNA damage induced by 5-fluorouridine. Potency, µM (titrated, usually from 46.1 µM), without a hit: at the highest dose activity change, negative = inhibition, actives largely listed as inhibitors. hit rate 2.3% among 330,000. AID 504467, 2011; note: nearly all actives have a fitted effect of over 55% in size
#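 Step one: seed 2,000 cells per well. Step two: pin-transfer compound or DMSO alongside 5-fluorouridine. Step three: incubate 16 hr, 37 °C, 5% CO2. Step four: add ONE-Glo, wait 30 min, read luminescence.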
# DT40 TDP1 CPT: qHTS for Inhibitors of human tyrosyl-DNA phosphodiesterase 1 (TDP1): qHTS in cells in presence of CPT; chicken DT40 Tdp1-/-;hTDP1 cells + 20 nM CPT, ATP luminescence, 48 h; Potency, µM (series often up to 46.2 µM), for inactives: top-dose activity change, negative = growth inhibition, usual class: inhibitors; hit rate 12% among 420,000; AID 686979, 2013; note: nearly all actives have a fitted effect of over 55% in size
#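 Chicken DT40 Tdp1-/- cells complemented with human TDP1, 400 cells/well, exposed to compounds plus 20 nM camptothecin for at least 48 h at 37 C; viability read as ATP content by CellTiter-Glo luminescence.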
# RORg inh: qHTS for inhibitors of ROR gamma transcriptional activity. Nuclear receptor ROR-gamma (Mus musculus), P51450. Drosophila S2 Gal4-RORgamma UAS-luciferase reporter, 20 h. Potency, µM (doses to about 53.6 µM), without a hit: at the highest dose activity change, negative = inhibition, most hits filed as inhibitors. hit rate 5.4% among 310,000. AID 2551, 2010; note: nearly all actives have a fitted effect of over 60% in size
#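 Drosophila S2 cells stably expressing Gal4-DBD/mouse RORγ fusion under metallothionein promoter plus UAS-luciferase; compound 1 h, then 700 uM CuSO4 induction for 20 h at ambient temperature; inhibition read as reduced luminescence.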
# * = called active by the depositor; ? = inconclusive; . = not tested or not shown; [ ] = remark or other dose. Calls come from the whole dose curve; as a rule, active = well fitted curve in the direction sought with a large enough effect; inconclusive = small, poorly fitted or top-dose-only effect, or another doubt; inactive = no such curve, though single readings can be large; an effect the other way counts as inactive or inconclusive. % is set by controls: 0 for no effect and ±100 for the full control effect; potency is the fitted concentration of half-maximal effect.
SMILES,Gal4-VP16 FLuc,12-LOX inh,TDP1 cell noCPT,ELG1 repair inh,DT40 TDP1 CPT,RORg inh
CCC1=NN2C(=N)/C(=C\c3cccn3-c3ccc(Cl)cc3)C(=O)N=C2S1,-7%,-7%,-15%,?,18%,?
Cc1ccc(-c2nnc(CCC(=O)N(C)Cc3nccs3)o2)s1,0%,?,21µM*,6%,4%,-8%
Cc1ccc(N(C(=O)Cn2nnc(-c3cccs3)n2)C(C(=O)NC2CCCC2)c2ccncc2)cc1 (configuration not stated),-5%,0%,21µM*,10%,23µM*,6%
Clc1cccc(Nc2nnc(-c3ccccc3)c3ccccc23)c1,5%,3%[176 µM],?,.,?,-31%
O=C(Cc1c[nH]c2ccccc12)Nc1cccc(S(=O)(=O)N2CCCCC2)c1,1%,.,.,?,.,27%
COC(=O)CNc1nc(C2CC2)nc2c1nnn2Cc1ccccc1Cl,-28%,1%,-20%,-8%,-17%,-24%
O=C(NCCN1CCOCC1)c1ccc2c(c1)N(Cc1ccccc1)CCS2,5%,-26%,?,-3%,?,-4%
O=C(Nc1ccc(N2CCOCC2)c(Cl)c1)c1ccc2c(c1)OCCO2,?,-3%,?,?,?,0.79µM*
COc1cccc(C(=O)NCCc2csc3nc(-c4ccccc4F)nn23)c1OC,.,-30%,15µM*,.,26µM*,.
Clc1cccc(Cl)c1/C=C/c1nc2ccccc2[nH]1,?,.,16µM*,?,?,11µM*
CCc1cccc(C)c1NC(=O)CN(C)Cc1cccc(F)c1,-7%,-8%,16µM*,1%,?,3%
O=C(Nc1ccc(F)cc1F)NC1CCN(Cc2c(F)cccc2Cl)CC1,-14%,53%,21µM*,?,?,24%
CCN(CC)CCNC(C(=O)OCCC(C)C)c1ccccc1 (configuration not stated),3%,.,5.3µM*,.,9.4µM*,-8%[10 µM]
Cc1cc(-c2csc(N)n2)c(C)n1CCc1ccccc1,-9%,?,?,2%,23µM*,-34%
O=C(CC[C@H]1NC(=O)c2ccccc2NC1=O)NCCc1ccncc1,.,51%,.,.,.,.
COc1ccc(CCNC(=O)c2ccc3c(c2)CCN3S(=O)(=O)c2ccccc2)cc1,.,5%,21µM*,.,3.7µM*,.
COC(=O)c1sc(N)c(C(=O)OC)c1CSc1nnc(-c2ccccc2Cl)n1C,-6%,-5%,?,?,-17%,-16%
Nc1nc(NCc2ccccc2)nc(Nc2cccc(F)c2)c1[N+](=O)[O-],?,-25%,?,14%,1%,-20%
COc1ccc([N+](=O)[O-])cc1NS(=O)(=O)c1ccccc1,-17%,5%,-29%,17%,-6%,18%
Cc1ccc(C2Cn3nnc(C(=O)N4CCC(C(=O)NCc5ccccc5Cl)CC4)c3CO2)cc1 (configuration not stated),.,7%,.,.,.,.
COc1ccc(-c2noc(C3CCCN(C(=O)Nc4ccccc4)C3)n2)cc1 (configuration not stated),-12%,-8%,?,16%,26µM*,-10%
CCN(CC)CCNC(=O)c1nn(-c2ccc(Cl)cc2)c2c1CCc1cc(OC)ccc1-2,.,?,21µM*,.,?,.
O=C(Nc1ccccn1)c1cc(-c2ccc(Cl)s2)nc2ccccc12,.,2%,?,?,?,.
COc1cc(F)ccc1-c1csc(C(C)(O)c2ccccc2)n1 (configuration not stated),.,-3%,18µM*,.,?,.
Cc1nc2ccc(C(=O)NC3CCCCNC3=O)cc2nc1C (configuration not stated),.,8%,.,.,.,.
SMILES,Gal4-VP16 FLuc,12-LOX inh,TDP1 cell noCPT,ELG1 repair inh,DT40 TDP1 CPT,RORg inh
COc1cc(NC(=O)CC2C(=O)N(c3ccccc3)C(=O)N2Cc2ccc(F)cc2)cc(OC)c1 (configuration not stated),.,-19%,15µM*,.,13µM*,.
CCNC(=O)N1C[C@@H](Oc2cccnc2)C[C@H]1C(=O)N1CCCC1,.,-4%,.,.,.,.
Cc1ccc(S(=O)(=O)N(C)C)cc1NC(=O)C(C)N(C)Cc1sccc1C (configuration not stated),-7%,-4%,21µM*,-20%,18µM*,?
Cc1nnc(NC(=O)CSc2nc(C(C)C)nc3ccccc23)s1,-3%,-13%,7.1µM*,?,6.5µM*,-10%
CCC(CNC(=O)c1nn(-c2ccccc2)c(=O)c2ccccc12)c1ccccc1 (configuration not stated),.,-10%,.,.,.,.
CSc1cccc(NC(=O)CN(c2ccccc2)S(=O)(=O)N(C)C)c1,1%,?,29µM*,-1%,26µM*,-5%
O=C(CCCc1nc(-c2ccccc2Cl)no1)NC1CCCC1,?,-7%,?,-3%,2%,8.9µM*
CCCOc1ccc2oc(=O)c3c(c2c1)CCCN3C(=O)CN1CCCC(C(=O)OCC)C1 (configuration not stated),?,0%,23µM*,9%,?,22%
COc1ccc(/C=C2/SC(=S)N(CCCC(=O)Nc3ccc(O)cc3)C2=O)cc1,1.4µM*,-25%,?,-9%,?,0.28µM*
CCCCOc1ccc(C(=O)Nc2ccccc2C(C)(C)C)cc1OCC,.,58%,.,.,.,.
CCCNC(=O)CN(C)C(=O)NC(c1ccc(C(C)C)cc1)C(C)C (configuration not stated),.,67%,.,.,.,.
COc1ccc(/C=C/CN2CCC(CO)(Cc3ccccc3Cl)CC2)cc1,-14%,?,15µM*,4%,?,-3%
COc1ccccc1NC(=O)C1=C(C)Nc2nc(SCc3ccccc3)nn2C1c1ccccn1 (configuration not stated),.,-12%,?,.,8.2µM*,.
CCN(CC)c1ccc(NC(=O)C2CCCN(S(=O)(=O)c3cccnc3)C2)c(C)c1 (configuration not stated),-8%,248%,10µM*,?,15µM*,7%
COc1cc(C(C)=O)ccc1Oc1ncnc2c1cnn2-c1ccc(C)c(C)c1,?,0%,15µM*,16%,12µM*,?
COC(=O)c1sc2nc(-c3ccccc3)nc(N3CCN(C)CC3)c2c1C,1%,-27%,26µM*,?,?,-5%

# Compound activity: PubChem, National Center for Advancing Translational Sciences (NCATS)
